We go through 16 molecules from ChEMBL document CHEMBL2218924, “A broad activity screen in support of a chemogenomic map for kinase signalling research and drug discovery” (Biochem J, 2013).

The target of assay [1] is Mast/stem cell growth factor receptor Kit (Homo sapiens) (UniProt P10721). As to conditions: at 1 µM.
For assay [2] the target is unchanged. As to conditions: at 10 µM.
Assay [3] concerns the target Proto-oncogene tyrosine-protein kinase Src (Homo sapiens) (UniProt P12931). The following applies: at 1 µM.
For assay [4] the target is unchanged. The following applies: at 10 µM.
The target in assay [5] is Serine/threonine-protein kinase mTOR (Homo sapiens) (UniProt P42345). The following applies: at 1 µM.
For assay [6] the target is unchanged. The following applies: at 1 µM. This is another data set of the same source.
The target of assay [7] is Ribosomal protein S6 kinase beta-1 (Homo sapiens) (UniProt P23443). As to conditions: at 1 µM.
Chain of Ribosomal protein S6 kinase beta-1 (Homo sapiens) (P23443 whole entry, looked up): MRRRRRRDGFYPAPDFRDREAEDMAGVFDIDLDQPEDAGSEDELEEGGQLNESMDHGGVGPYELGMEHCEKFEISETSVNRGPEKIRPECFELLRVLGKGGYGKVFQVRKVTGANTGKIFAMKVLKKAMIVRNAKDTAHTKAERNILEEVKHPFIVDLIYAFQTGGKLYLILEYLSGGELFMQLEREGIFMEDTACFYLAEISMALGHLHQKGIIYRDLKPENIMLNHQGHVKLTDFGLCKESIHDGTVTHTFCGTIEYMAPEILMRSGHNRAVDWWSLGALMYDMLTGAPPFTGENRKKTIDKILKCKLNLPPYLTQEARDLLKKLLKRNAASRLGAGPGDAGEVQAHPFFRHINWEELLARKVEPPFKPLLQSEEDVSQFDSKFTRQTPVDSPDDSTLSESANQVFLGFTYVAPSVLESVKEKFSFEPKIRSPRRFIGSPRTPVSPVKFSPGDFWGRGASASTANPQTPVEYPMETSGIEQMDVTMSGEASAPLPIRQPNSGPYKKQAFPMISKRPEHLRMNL
Assay [8] shares this target. The following applies: at 10 µM.
Assay [9] has as its target Serine/threonine-protein kinase Nek6 (Homo sapiens) (UniProt Q9HC98). The following applies: at 1 µM.
The target is the same in assay [10]. As to conditions: at 10 µM.
Assay [11] addresses Serine/threonine-protein kinase Nek7 (Homo sapiens) (UniProt Q8TDX7). As to conditions: at 1 µM.
For assay [12], the target named is Serine/threonine-protein kinase PAK 2 (Homo sapiens) (UniProt Q13177). As to conditions: at 10 µM.
Chain of Serine/threonine-protein kinase PAK 2 (Homo sapiens) (Q13177 whole entry): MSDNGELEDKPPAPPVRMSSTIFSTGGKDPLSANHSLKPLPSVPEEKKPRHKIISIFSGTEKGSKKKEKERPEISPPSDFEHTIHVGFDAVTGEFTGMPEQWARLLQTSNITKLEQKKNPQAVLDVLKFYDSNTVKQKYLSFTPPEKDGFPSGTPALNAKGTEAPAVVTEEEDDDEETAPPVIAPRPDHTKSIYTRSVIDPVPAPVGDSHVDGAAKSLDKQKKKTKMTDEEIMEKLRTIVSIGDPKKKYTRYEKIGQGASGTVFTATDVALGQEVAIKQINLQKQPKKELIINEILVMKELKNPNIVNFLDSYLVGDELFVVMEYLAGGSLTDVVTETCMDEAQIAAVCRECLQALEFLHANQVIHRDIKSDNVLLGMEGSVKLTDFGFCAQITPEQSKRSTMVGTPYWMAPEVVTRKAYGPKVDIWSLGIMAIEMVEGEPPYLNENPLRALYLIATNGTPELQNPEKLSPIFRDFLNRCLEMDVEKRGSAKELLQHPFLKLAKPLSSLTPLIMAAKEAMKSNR
The target in assay [13] is Serine/threonine-protein kinase mTOR (Homo sapiens) (UniProt P42345). The following applies: at 10 µM.
Assay [14] has the same target. As to conditions: at 10 µM. The source holds these as a separate data set.
Assay [15] concerns the target Serine/threonine-protein kinase Nek7 (Homo sapiens) (UniProt Q8TDX7). As to conditions: at 10 µM.
Assay [16] addresses T1, Serine/threonine-protein kinase NLK (Homo sapiens) (UniProt Q9UBE8).
T1 sequence (whole entry): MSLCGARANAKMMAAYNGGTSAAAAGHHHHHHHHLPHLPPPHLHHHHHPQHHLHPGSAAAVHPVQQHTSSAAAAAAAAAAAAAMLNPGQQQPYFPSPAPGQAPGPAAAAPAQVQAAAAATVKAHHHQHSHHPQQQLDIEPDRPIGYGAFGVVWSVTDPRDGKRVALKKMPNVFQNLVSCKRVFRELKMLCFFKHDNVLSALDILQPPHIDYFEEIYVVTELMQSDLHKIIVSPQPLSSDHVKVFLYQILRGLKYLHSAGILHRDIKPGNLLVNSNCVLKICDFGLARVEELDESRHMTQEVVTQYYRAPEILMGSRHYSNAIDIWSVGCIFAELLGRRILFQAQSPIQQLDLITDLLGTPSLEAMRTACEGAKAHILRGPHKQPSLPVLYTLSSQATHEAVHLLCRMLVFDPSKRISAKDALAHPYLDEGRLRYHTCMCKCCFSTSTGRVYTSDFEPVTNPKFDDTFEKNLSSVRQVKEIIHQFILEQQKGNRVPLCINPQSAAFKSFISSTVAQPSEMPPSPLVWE
As to conditions: at 1 µM.

For assay [17], the target named is T1, Serine/threonine-protein kinase NLK (Homo sapiens). The following applies: at 10 µM.
Assay [18] addresses Serine/threonine-protein kinase PAK 2 (Homo sapiens) (UniProt Q13177). As to conditions: at 1 µM.

Chain of Proto-oncogene tyrosine-protein kinase Src (Homo sapiens) (P12931 2-536 limits assumed): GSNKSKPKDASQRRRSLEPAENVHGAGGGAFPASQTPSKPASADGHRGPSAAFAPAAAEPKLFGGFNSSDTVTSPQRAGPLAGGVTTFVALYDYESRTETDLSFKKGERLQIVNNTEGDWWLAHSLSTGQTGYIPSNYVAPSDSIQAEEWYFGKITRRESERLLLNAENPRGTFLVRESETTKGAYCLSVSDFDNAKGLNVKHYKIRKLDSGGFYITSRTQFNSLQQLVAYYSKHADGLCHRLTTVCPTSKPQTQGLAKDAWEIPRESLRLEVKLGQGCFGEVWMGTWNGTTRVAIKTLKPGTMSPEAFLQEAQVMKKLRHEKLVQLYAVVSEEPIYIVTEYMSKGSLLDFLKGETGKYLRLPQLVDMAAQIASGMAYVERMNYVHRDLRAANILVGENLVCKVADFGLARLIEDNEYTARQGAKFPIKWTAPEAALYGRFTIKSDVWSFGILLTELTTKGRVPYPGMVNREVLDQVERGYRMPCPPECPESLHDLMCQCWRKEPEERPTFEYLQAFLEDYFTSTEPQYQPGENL
Chain of Serine/threonine-protein kinase Nek6 (Homo sapiens) (Q9HC98 whole entry): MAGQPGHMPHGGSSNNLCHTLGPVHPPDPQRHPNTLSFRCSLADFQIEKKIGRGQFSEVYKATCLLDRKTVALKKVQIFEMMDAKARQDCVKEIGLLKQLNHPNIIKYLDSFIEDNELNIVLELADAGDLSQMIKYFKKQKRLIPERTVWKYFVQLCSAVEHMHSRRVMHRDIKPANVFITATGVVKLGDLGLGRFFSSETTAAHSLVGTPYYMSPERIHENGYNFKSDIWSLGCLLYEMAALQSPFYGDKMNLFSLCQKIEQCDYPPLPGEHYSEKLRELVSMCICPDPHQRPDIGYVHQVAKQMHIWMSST
Chain of Serine/threonine-protein kinase Nek7 (Homo sapiens) (Q8TDX7 whole entry, looked up): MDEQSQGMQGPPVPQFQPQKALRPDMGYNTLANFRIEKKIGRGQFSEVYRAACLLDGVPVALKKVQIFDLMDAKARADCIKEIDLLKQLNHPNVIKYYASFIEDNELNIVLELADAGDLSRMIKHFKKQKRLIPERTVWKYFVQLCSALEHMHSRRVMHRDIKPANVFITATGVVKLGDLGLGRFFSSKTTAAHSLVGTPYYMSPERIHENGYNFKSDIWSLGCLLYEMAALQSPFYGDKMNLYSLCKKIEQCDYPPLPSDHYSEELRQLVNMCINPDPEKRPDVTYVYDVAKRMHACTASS
Chain of Mast/stem cell growth factor receptor Kit (Homo sapiens) (P10721 whole entry): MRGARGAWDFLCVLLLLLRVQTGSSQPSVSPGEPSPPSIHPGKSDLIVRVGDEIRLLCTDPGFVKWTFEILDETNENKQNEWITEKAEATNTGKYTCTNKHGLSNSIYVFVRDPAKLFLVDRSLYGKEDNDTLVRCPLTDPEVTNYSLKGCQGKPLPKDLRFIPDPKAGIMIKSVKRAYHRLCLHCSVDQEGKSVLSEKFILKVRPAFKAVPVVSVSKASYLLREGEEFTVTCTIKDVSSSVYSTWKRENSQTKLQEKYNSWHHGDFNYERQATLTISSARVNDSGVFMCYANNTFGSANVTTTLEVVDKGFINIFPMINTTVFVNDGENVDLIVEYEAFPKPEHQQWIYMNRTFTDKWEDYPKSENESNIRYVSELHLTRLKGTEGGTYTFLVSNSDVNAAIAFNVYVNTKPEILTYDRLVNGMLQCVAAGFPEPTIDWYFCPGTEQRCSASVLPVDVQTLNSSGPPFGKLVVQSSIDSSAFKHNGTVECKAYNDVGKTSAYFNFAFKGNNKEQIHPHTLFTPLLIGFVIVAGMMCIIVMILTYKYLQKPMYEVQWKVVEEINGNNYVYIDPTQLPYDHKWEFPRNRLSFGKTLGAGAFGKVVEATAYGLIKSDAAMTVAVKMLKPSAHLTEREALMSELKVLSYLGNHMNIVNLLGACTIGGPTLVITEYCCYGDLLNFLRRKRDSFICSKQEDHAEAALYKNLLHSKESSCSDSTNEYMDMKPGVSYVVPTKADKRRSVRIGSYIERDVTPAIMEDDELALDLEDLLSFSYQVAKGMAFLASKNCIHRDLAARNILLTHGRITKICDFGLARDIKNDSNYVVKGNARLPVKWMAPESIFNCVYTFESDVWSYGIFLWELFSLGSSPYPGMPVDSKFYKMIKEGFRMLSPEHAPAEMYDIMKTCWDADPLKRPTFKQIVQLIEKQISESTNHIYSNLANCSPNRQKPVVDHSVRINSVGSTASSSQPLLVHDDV

On to `Cc1cc(Nc2nc(-c3ccccc3)nc3ccccc23)n[nH]1`, for which the residual activity in assay [1] was 23%; in [2], 2%; in assay [3] it was 14%; in assay [4] it was -2%; in [5], 109%; in assay [6], 128%. For the same molecule, the residual activity in assay [7] is 46%; in assay [8] it was 10%; in assay [9], 105% (inactive); in assay [10], 105%; in assay [11], 105% (inactive); in assay [12] it was 45%.

Regarding `CC#CC(=O)Nc1cc2c(Nc3ccc(F)c(Cl)c3)ncnc2cn1`, the residual activity in [1] turned out to be 111%; in assay [2], 100%; in [3], 89%; in assay [4], 92%; in assay [5], 108%; in assay [13] it was 100%. The residual activity was 113% in assay [6]; 92% in assay [14]; 96% in assay [7]; 98% in assay [8]; 82% (inactive) in assay [9]; 91% in assay [10]. In addition, the residual activity in assay [11] was 94% (inactive); in assay [15], 100% (inactive); in assay [16], 93%; in assay [17], 79%; in [18], 82%; in assay [12] it was 81%.

In the case of `Cc1ccc(NC2=CC(=O)c3sc(C)nc3C2=O)cc1`, the residual activity in assay [1] turned out to be 101%; in assay [2], 107%; in assay [4], 87%; in [5], 96%; in [13], 99%; in [6] it was 100%. For the same molecule, the residual activity was 86% in assay [14]; 115% in assay [7]; 78% in assay [8]; 106% (inactive) in [9]; 104% in assay [10]; 109% (inactive) in [11]. Also, the residual activity in assay [15] was 92% (inactive); in [16] it was 86%; in [17], 85%; in assay [18], 93%; in assay [12] it was 92%.

Consider `O=C1Nc2ccccc2/C1=C1/Nc2ccccc2/C1=N\OCCC(O)CO` (stereo unspecified), for which the residual activity in assay [1] is 10%; in assay [2] it was 1%; in assay [3], 20%; in assay [4] it was -2%; in assay [5], 113%; in assay [13] it was 96%. Besides, the residual activity in assay [6] was 112%; in assay [14], 110%; in assay [7] it was 20%; in [8] it was 6%; in assay [9], 113% (inactive); in assay [10], 113%. Moreover, the residual activity was 104% (inactive) in assay [11], 70% in [17], 80% in assay [18] and 78% in assay [12].

Regarding `N#CC(C#N)=C(N)/C(C#N)=C/c1ccc(O)cc1`, the residual activity in assay [3] was 83%; in assay [14] it was 61%; in assay [7] it was 66%; in assay [8], 77%; in assay [18], 88%; in assay [12], 97%.

Regarding `COc1cc2ncnc(Nc3ccc(NC(=O)c4ccccc4)cc3)c2cc1OC`, the residual activity is 59% in assay [2]; 83% in [3]; 95% in assay [4]; 88% in [5]; 92% in [13]; 97% in assay [6]. Moreover, the residual activity is 75% in assay [14]; 67% in assay [7]; 38% in [8]; 103% (inactive) in assay [9]; 86% (inactive) in assay [15]; 97% in assay [17]. The residual activity in assay [12] was 89%.

`COc1cc2ncnc(N3CCN(C(=O)Nc4ccc(Oc5ccccc5)cc4)CC3)c2cc1OC`: the residual activity in assay [1] came out at 37%; in [2], 7%; in assay [3], 95%; in assay [4] it was 97%; in assay [5], 107%; in assay [13], 102%. Besides, the residual activity in [6] is 98%; in assay [14] it was 99%; in assay [9], 91% (inactive); in assay [10], 126%; in assay [11] it was 97% (inactive); in assay [15], 113% (inactive). The residual activity in [16] was determined as 88%; in assay [17], 89%; in [18] it was 110%; in [12], 86%.

`CN(C)c1ccc(/C=C2\C(=O)Nc3ccccc32)cc1`: the residual activity in assay [1] came out at 24%; in assay [2], 4%; in assay [3], 87%; in assay [4], 85%; in [5] it was 78%; in assay [13], 101%. Moreover, the residual activity was 78% in [6]; 89% in assay [14]; 69% in assay [7]; 29% in [8]; 108% (inactive) in [9]; 107% in assay [10]. Moreover, the residual activity in [11] is 118% (inactive); in [15], 116% (inactive); in [16], 110%; in assay [17], 88%; in assay [18], 96%; in assay [12], 100%.

Turning to `Nc1cccc(-c2cc3c(Oc4cccc(O)c4)ncnc3[nH]2)c1`, the residual activity in assay [1] was 20%; in assay [2], 2%; in assay [3], 6%; in assay [4], -3%; in assay [13] it was 83%; in [6] it was 122%. Further, the residual activity in [14] was 94%; in assay [7], 71%; in assay [8] it was 49%; in assay [16], 79%; in [17] it was 33%; in assay [18] it was 105%. In addition, the residual activity in [12] came out at 70%.

In the case of `O=C1c2ccccc2-[n+]2ccc3c([nH]c4ccccc43)c21`, the residual activity in assay [1] was determined as 106%; in assay [2] it was 97%; in [3] it was 111%; in assay [4], 91%; in assay [5], 103%; in assay [13], 103%. In addition, the residual activity is 116% in assay [6]; 101% in [14]; 86% in assay [7]; 54% in [8]; 109% (inactive) in assay [9]; 104% in assay [10]. Besides, the residual activity in assay [15] is 101% (inactive); in assay [16], 86%; in [17] it was 70%; in assay [18] it was 107%; in [12], 94%.

On to `Cc1nc2cc3nc(-c4cccs4)cnc3cc2n1C`, for which the residual activity in assay [1] turned out to be 80%; in assay [2] it was 13%; in assay [3] it was 78%; in assay [4] it was 86%; in [5], 105%; in assay [13], 107%. The residual activity in [6] was 80%; in assay [14], 84%; in assay [7] it was 98%; in [8] it was 112%; in assay [9], 104% (inactive); in assay [10], 112%. Moreover, the residual activity in assay [11] was 102% (inactive); in assay [15], 107% (inactive); in [16], 104%; in assay [17], 95%; in [18], 99%; in assay [12], 86%.

Regarding `N#C/C(=C(\N)Sc1ccc(N)cc1)c1ccccc1C(F)(F)F`, the residual activity stood at 115% in assay [1]; 105% in [2]; 125% in [3]; 91% in assay [4]; 87% in [5]; 63% in assay [13]. The residual activity in [6] was 118%; in assay [14], 79%; in [7], 68%; in [8], 56%; in assay [9], 113% (inactive); in [10], 112%. Further, the residual activity is 101% (inactive) in assay [11]; 90% (inactive) in assay [15]; 87% in [16]; 95% in assay [17]; 99% in assay [18]; 98% in [12].

Take `CN(C)CCCn1cc(C2=C(c3c[nH]c4ccccc34)C(=O)NC2=O)c2ccccc21`: the residual activity in assay [3] turned out to be 82%; in assay [5], 84%; in assay [6], 83%; in [7] it was 11%; in [8], 2%; in assay [10], 113%. Besides, the residual activity in assay [11] is 117% (inactive); in [15], 121% (inactive); in assay [16], 127%; in assay [17], 88%; in [18], 115%.

On to `Nc1nc(Nc2ccc(S(N)(=O)=O)cc2)nn1C(=S)Nc1c(F)cccc1F`, for which the residual activity turned out to be 100% in assay [1]; 66% in [2]; 23% in assay [3]; 1% in [4]; 108% in assay [5]; 89% in assay [13]. For the same molecule, the residual activity in assay [6] was 128%; in [14] it was 94%; in assay [7], 14%; in assay [8], 11%; in assay [9] it was 89% (inactive); in [10], 44%. Besides, the residual activity in assay [16] was found to be 17%; in assay [17] it was 3%; in assay [18], 47%; in assay [12], 7%.

Take `c1ccc(-c2n[nH]c3c2oc2ccccc23)cc1`: the residual activity came out at 16% in [1]; 1% in assay [2]; 86% in assay [3]; 90% in [4]; 88% in [5]; 85% in assay [13]. The residual activity was 72% in assay [14], 94% (inactive) in assay [9], 94% (inactive) in [11] and 85% in [17].

As for `CC[n+]1c(/C=C/N(C)c2ccccc2)n(-c2ccccc2)c2ccc(-c3nc4ccccc4s3)cc21`, the residual activity in [1] is 123%; in assay [2], 106%; in [3] it was 85%; in assay [4], 128%; in assay [5], 85%; in assay [13], 86%. The residual activity in assay [6] is 84%; in [14], 79%; in [7], 130%; in assay [8], 71%; in assay [9], 108% (inactive); in assay [10], 88%. Further, the residual activity is 117% (inactive) in [11]; 138% (inactive) in assay [15]; 89% in assay [17]; 109% in [18]; 81% in [12].

What is called residual activity is the signal under treatment as a percentage of the control signal.
